According to article PMC5540273 (PLoS ONE, 2017):

Experiments:
Settings in all cases: concentration: 1 μM, replicates: in singlicate; n = 1
[1] = test system: T1, PYK2
T1 construct: gene PTK2B

[2] = test system: QSK
[3] = test system: RAF1
[4] = test system: RET
[5] = test system: RIOK1
[6] = test system: RIOK2
[7] = test system: RIOK3
[8] = test system: RIPK1
[9] = test system: RIPK2
[10] = test system: RIPK4
[11] = test system: RIPK5
[12] = test system: ROCK1
[13] = test system: ROCK2
[14] = test system: ROS1
[15] = test system: RPS6KA4(Kin.Dom.1-N-terminal)
[16] = test system: RPS6KA4(Kin.Dom.2-C-terminal)
[17] = test system: RPS6KA5(Kin.Dom.1-N-terminal)
[18] = test system: RPS6KA5(Kin.Dom.2-C-terminal)
[19] = test system: T2, RSK1(Kin.Dom.1-N-terminal)
T2 construct: gene RPS6KA1

[20] = test system: T3, RSK1(Kin.Dom.2-C-terminal)
T3 construct: gene RPS6KA1
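Also: KINOMEscan kinase panel screen.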

| Compound | %Inh [1] | %Inh [2] | %Inh [3] | %Inh [4] | %Inh [5] | %Inh [6] | %Inh [7] | %Inh [8] | %Inh [9] | %Inh [10] | %Inh [11] | %Inh [12] | %Inh [13] | %Inh [14] | %Inh [15] | %Inh [16] | %Inh [17] | %Inh [18] | %Inh [19] | %Inh [20] |
| --- | --- | --- | --- | --- | --- | --- | --- | --- | --- | --- | --- | --- | --- | --- | --- | --- | --- | --- | --- | --- |
| Nc1nc(-c2ccc3c(N)n[nH]c3c2)cc(N2CCCC2)n1 [GSK2227430] | 20% | 0% | 0% | 0% | 48% | 2% | 56% | 0% | 0% | 11% | 0% | 2% | 0% | 0% | 0% | 0% | 10% | 0% | 9% | 0% |
| Cl.Oc1cccc(Nc2ccnc3cc(-c4ccncc4)ccc23)c1 [GW494601] | 0% | 63% | 22% | 99.9% | 0% | 0% | 0% | 15% | 83% | 47% | 0% | 88% | 72% | 34% | 0% | 0% | 16% | 16% | 0% | 13% |
| O=c1cc(N2CCOCC2)nc2n(Cc3cccc4ccccc34)ccn12 [GSK2333389] | 17% | 7% | 0% | 80% | 8% | 47% | 0% | 0% | 0% | 0% | 0% | 0% | 19% | 0% | 12% | 0% | 0% | 0% | 0% | 0% |
| CC(C)Oc1ccc2c(-c3ccnc(Nc4ccc(N5CCN(C)CC5)cc4)n3)cnn2n1 [GW696155] | 42% | 23% | 0% | 56% | 99.9% | 90% | 95.4% | 40% | 15% | 27% | 77% | 98.8% | 99.7% | 51% | 0% | 99.8% | 0% | 98.9% | 34% | 90% |
| Cc1ccc(NC(=O)c2ccnc(N3CCN(C)CC3)c2)cc1-c1ccc(C(=O)NCC2CC2)cc1 [GW775604] | 0% | 0% | 10% | 0% | 0% | 0% | 0% | 0% | 0% | 0% | 0% | 41% | 0% | 0% | 10% | 0% | 0% | 0% | 0% | 0% |
| c1ccc(-c2n[nH]cc2-c2ccnc3ccccc23)nc1 [GW271431] | 9% | 0% | 2% | 0% | 58% | 11% | 26% | 20% | 23% | 2% | 0% | 0% | 0% | 28% | 11% | 0% | 9% | 4% | 21% | 12% |
| CCc1nc(-c2cccc(C)c2)c(-c2ccnc(NCc3ccccc3)c2)s1 | 9% | 0% | 24% | 4% | 10% | 0% | 22% | 0% | 26% | 0% | 14% | 0% | 0% | 0% | 0% | 1% | 1% | 4% | 0% | 57% |
| Cc1nnc(-c2ccc3ncc(-c4ccc(S(C)=O)cc4)n3c2)o1 (centres unmarked) | 0% | 0% | 49% | 9% | 0% | 0% | 0% | 0% | 21% | 24% | 21% | 28% | 9% | 0% | 0% | 9% | 0% | 2% | 0% | 27% |
| O=c1cc(N2CCOCC2)nc2n(Cc3cccc(C(F)(F)F)c3)ccn12 [GSK2297543] | 3% | 3% | 5% | 0% | 26% | 7% | 19% | 10% | 12% | 0% | 0% | 0% | 17% | 32% | 13% | 0% | 4% | 6% | 0% | 15% |
| CN1c2ccc(CNc3ccc(F)cc3)cc2-c2c(cnn2C)S1(=O)=O | 0% | 20% | 0% | 0% | 18% | 0% | 14% | 0% | 2% | 5% | 4% | 0% | 0% | 4% | 0% | 0% | 0% | 0% | 0% | 14% |
